# Screens from PubChem BioAssay.
# A selection: hits, their analogues and other compounds. The true share with any hit is near 5.6%.
# PHOSPHO1 block: PubChem AID 1565. recombinant PHOSPHO1, absorbance phosphatase assay. inhibition, % at 13.3 µM. actives 1.1% (n = 290,000); in the data active means inhibition above about 60%
# Target sequence (Q8TCT1 whole entry, looked up): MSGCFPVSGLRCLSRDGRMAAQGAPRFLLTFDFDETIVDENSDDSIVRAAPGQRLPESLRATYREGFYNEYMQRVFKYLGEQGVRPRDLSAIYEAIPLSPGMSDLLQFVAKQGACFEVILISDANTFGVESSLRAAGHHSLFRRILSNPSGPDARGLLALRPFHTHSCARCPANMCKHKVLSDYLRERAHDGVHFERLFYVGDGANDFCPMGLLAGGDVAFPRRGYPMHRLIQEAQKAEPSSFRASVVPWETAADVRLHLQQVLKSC
# Cardio protect: cardioprotection against H2O2-induced cell death, primary screen, uHTS, H9c2 cells, ATPLite luminescence; protection from H2O2 cell death, % at 20 µM; actives 0.63% (n = 360,000); H9c2 cardiomyocytes, H2O2 injury protection, 2 h;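 active means compounds giving at least 50% protection of heart cells from peroxide-induced death in the single-dose screen, raw or plate-pattern-corrected value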;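 further: 0% = DMSO wells with peroxide and 100% = DMSO wells without peroxide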
# PfG6PD inh: PfG6PD enzyme inhibitors, primary screen, biochemical, fluorescence intensity, uHTS; glucose-6-phosphate dehydrogenase-6-phosphogluconolactonase (Plasmodium falciparum 3D7); actives 0.78% (n = 350,000); AID 504690, 2011; PfGluPho enzyme, NADPH resazurin-diaphorase fluorescence; inhibition, % at 20 µM;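 active means inhibition reaching at least a set limit at 20 µM in the primary screen, cut at about 59% in these data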;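 further: 0% = DMSO wells with substrate and 100% = DMSO wells lacking glucose-6-phosphate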
# PfM18AAP inh-1: PfM18AAP inhibitors, malaria aminopeptidase, primary screen, biochemical, QFRET, recombinant enzyme; H-Glu-NHMec fluorogenic cleavage; inhibition, % at 7.35 µM; actives 1.2% (n = 290,000); AID 1822, 2009;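 active means inhibition above the campaign mean inhibition over all tested compounds plus 3 SD, cut at about 28% in these data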;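 further: 0% = plate median of test compound wells and 100% = 2 mM ZnCl2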
# ALR inh: inhibitors of human ALR sulfhydryl oxidase, primary screen, biochemical, H2O2 detection, HRP-luminol luminescence, single point | purified ALR, DTT oxidation | actives 3.8% (n = 290,000) | inhibition, % (test concentration not listed) | AID 485317, 2010;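 active means mean replicate inhibition above about 79%, with every replicate also reaching it, limit read from the data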
# Target sequence (P55789 whole entry, looked up): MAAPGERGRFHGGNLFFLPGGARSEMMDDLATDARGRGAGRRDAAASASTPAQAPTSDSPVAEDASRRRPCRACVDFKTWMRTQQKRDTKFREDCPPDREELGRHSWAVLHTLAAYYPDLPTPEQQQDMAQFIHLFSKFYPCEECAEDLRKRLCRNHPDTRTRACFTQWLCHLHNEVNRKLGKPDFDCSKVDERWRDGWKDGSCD
# PfM18AAP inh-2: PfM18AAP inhibitors, malaria aminopeptidase, confirmation, biochemical, QFRET, recombinant enzyme, triplicate | shares compounds with PfM18AAP inh-1 | H-Glu-NHMec fluorogenic cleavage | inhibition, % at 7.35 µM | actives 28% (n = 2,400);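 active means mean inhibition over replicate wells above the hit cutoff set for the earlier primary screen, cut at about 29% in these data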;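 further: 0% = median of test compound wells and 100% = 2 mM ZnCl2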
# CTSL1 confirm: cathepsin L1 inhibitors, retest, confirmation, counter-screen for PFM18AAP inhibitor project, biochemical, QFRET, triplicate | shares compounds with PfM18AAP inh-1 | AID 2178, 2009 | purified cathepsin L1, Z-Leu-Arg-MCA fluorescence | inhibition, % at 5.96 µM | 2,400 tested, under 10 active;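 active means average inhibition across replicates above the hit cutoff set in the earlier primary screen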;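 further: 0% = median of test compound wells and 100% = Z-Phe-Ala-diazomethylketone 1 µM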
# PfG6PD confirm: PfG6PD inhibitors, hit retest, confirmation, biochemical, fluorescence intensity, single concentration | shares compounds with PfG6PD inh | recombinant PfGluPho, NADPH-diaphorase-resazurin fluorescence | inhibition, % at 20 µM | actives 34% (n = 2,400) | AID 504753, 2011;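 active means inhibition of at least 50% at 20 µM in any single replicate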;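 further: 0% = DMSO with substrate and 100% = DMSO lacking glucose-6-phosphate substrate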
# Diaph ctr 10uM: diaphorase inhibitors and chemical oxidizers, confirmation, counter-screen for P. falciparum G6PD inhibitor project, biochemical, fluorescence intensity, 10 µM NADPH; shares compounds with PfG6PD inh; diaphorase-coupled resazurin reduction, NADPH 10 uM; inhibition, % at 20 µM; actives 39% (n = 820); AID 504862, 2011;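 active means average inhibition reaching 50% or more with the compound at 20 µM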;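 further: resorufin red fluorescence formed as diaphorase reduces resazurin using NADPH; 0% = DMSO with enzyme and 100% = DMSO without enzyme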
# Diaphorase 30uM: diaphorase inhibitors and chemical oxidizers, confirmation, counter-screen for P. falciparum G6PD inhibitor project, biochemical, fluorescence intensity, 30 µM NADPH | shares compounds with PfG6PD inh | Diaphorase/resazurin coupled assay, resorufin fluorescence | inhibition, % at 20 µM | actives 29% (n = 820);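 active means inhibition averaging 50% or more, tested at 20 µM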;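 further: 0% = DMSO with enzyme and 100% = DMSO wells lacking diaphorase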
# * hit, by the source's call; · = no result given.
SMILES,PHOSPHO1 block,Cardio protect,PfG6PD inh,PfM18AAP inh-1,ALR inh,PfM18AAP inh-2,CTSL1 confirm,PfG6PD confirm,Diaph ctr 10uM,Diaphorase 30uM
COc1cccc(OC)c1C(=O)OCc1c(-c2ccccc2)ncc2ccccc12,·,10.0,12.1,·,-1.8,·,·,·,·,·
COc1ccccc1NS(=O)(=O)c1cc(NC(=O)c2cccs2)ccc1N1CCCC1,64.1*,-0.1,79.3*,36.1*,-4.6,-4.0,3.4,48.4,·,·
O=C(O)c1ccc(Nc2nc3c(s2)CCCC3)cc1,-14.3,-6.9,25.0,10.7,4.4,·,·,·,·,·
CCOC(=O)C1=C(CSc2nc(-c3ccncc3)ccc2C#N)OC(N)=C(C#N)C1c1ccc(OC)cc1 (stereo not given),14.5,10.4,59.5*,34.5*,·,-7.1,3.6,10.4,·,·
COc1cc(-c2cc(=O)c3c(O)c(OC)c(OC)c(O)c3o2)ccc1O,43.7,-0.4,88.1*,49.1*,98.8*,31.7*,2.8,82.1*,46.5,24.8
CC/C(=N\Nc1ccc([N+](=O)[O-])cc1[N+](=O)[O-])c1ccc(O)cc1,·,-15.6,4.3,17.9,11.8,·,·,·,·,·
Cc1ccc(C(=O)NCC(=O)NCC(=O)OCC(=O)c2ccc([N+](=O)[O-])cc2)cc1,-2.9,0.7,63.3*,33.1*,73.6,1.1,0.7,62.4*,-8.7,0.3
COc1ccc(/C=C(\C#N)C(=O)Nc2cc(S(=O)(=O)N3CCOCC3)ccc2N2CCCC2)cc1,-11.7,7.6,64.4*,40.0*,-7.3,-0.4,-3.5,36.1,·,·
CCN(CC)S(=O)(=O)c1cccc(C(=O)N/N=C/c2ccc(O)c(O)c2O)c1,1.9,42.4,66.0*,41.7*,98.3*,26.6,-0.5,71.3*,76.0*,85.8*
O=C(c1cccc([N+](=O)[O-])c1)N1CCN(S(=O)(=O)/C=C/c2ccccc2)CC1,·,-6.0,13.5,·,-1.0,·,·,·,·,·
CCOc1ccc(NC(=O)Cn2sc3nc(C)cc(C)c3c2=O)cc1,-101.9,-29.6,103.8*,56.0*,18.7,36.2*,-8.0,89.5*,-30.4,-21.0
CCN(CC)c1ccc(N=C2C(=O)Nc3ccccc32)cc1,28.3,-11.6,68.1*,62.9*,94.0*,-24.2,-0.6,14.6,·,·
COc1cccc(CNc2nc3cc(C(C)=C(C)C)sc3c(=O)n2C)c1,·,-17.2,·,·,·,·,·,·,·,·
CCCCCC(=O)N1C[C@@H](n2cc(-c3ccc(F)cc3)nn2)[C@H](O)C[C@@H]1c1ccc(Cl)cc1,·,-11.7,29.7,·,·,·,·,·,·,·
Cc1ccc(N2CSC3=C(C#N)C(c4cccs4)CC(=O)N3C2)cc1 (stereo not given),57.2,5.0,70.5*,33.0*,-13.7,-5.9,5.9,31.6,·,·
O=C(CN1C(=O)C2C3C=CC(C3)C2C1=O)OCC(=O)c1ccc([N+](=O)[O-])cc1 (stereo not given),17.4,1.0,59.4*,42.2*,·,-18.8,-0.4,59.9*,-1.1,-4.3
O=C(NCCS(=O)(=O)N1CCN(c2ccccc2F)CC1)c1cccs1,·,-2.0,-2.9,·,-0.8,·,·,·,·,·
CC(=O)NC(Cc1ccc(F)cc1)C(=O)NC1CCN(C(=O)Nc2ccccc2C)CC1 (stereo not given),4.0,3.1,-9.6,-11.9,-13.7,·,·,·,·,·
